# Tests used:
# Assay in all cases: PBM binding z-score (relative to random genomic background probes); higher = stronger binding; sequences stand for … in GC…GCGATTGACAGCGTAGAATGAAGG
# [1] = test system: FXR:RXRa (NR concentration 270 nM, RXRa partner concentration 90 nM)
# Outline: (§1)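 Regression normalization was applied to scanned fluorescence from custom Agilent 4×180K protein-binding microarrays. Before scanning, arrays were incubated 1 h with ligand-free nuclear receptor dimers, and binding was detected with antibodies against each partner (one per run). Binding z-scores use the random background probes as reference.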
# [2] = test system: LXRa:RXRa (NR concentration 270 nM, RXRa partner concentration 90 nM)
# Outline: as §1
# [3] = test system: LXRa homodimer (NR concentration 270 nM)
# Outline: as §1
# [4] = test system: LXRb:RXRa (NR concentration 270 nM, RXRa partner concentration 90 nM)
# Outline: as §1
# [5] = test system: LXRb homodimer (NR concentration 270 nM)
# Outline: as §1
# [6] = test system: PPARa:RXRa (NR concentration 270 nM, RXRa partner concentration 90 nM)
# Outline: as §1
# [7] = test system: PPARg:RXRa (NR concentration 180 nM, RXRa partner concentration 90 nM)
# Outline: as §1
# [8] = test system: PPARg:RXRa 270nM:90nM, anti-RXR (NR concentration 270 nM, RXRa partner concentration 90 nM)
# Outline: as §1
# [9] = test system: PPARg:RXRa 30nM:10nM, anti-RXR (NR concentration 30 nM, RXRa partner concentration 10 nM)
# Outline: as §1
# [10] = test system: PPARg:RXRa 90nM:30nM, anti-RXR (NR concentration 90 nM, RXRa partner concentration 30 nM)
# Outline: as §1
# [11] = test system: PPARg:RXRa DBDmut IVT, anti-RXR (DBD mutation: RXRa K156A/R161A, NR concentration 270 nM, RXRa partner concentration 90 nM)
# Outline: as §1
# [12] = test system: PPARg:RXRa IVT, anti-PPARg (NR concentration 270 nM, RXRa partner concentration 90 nM)
# Outline: as §1
# [13] = test system: PPARg DBDmut:RXRa IVT, anti-PPARg (DBD mutation: PPARg1 K132A/R137A, NR concentration 270 nM, RXRa partner concentration 90 nM)
# Outline: as §1
# [14] = test system: PPARg DBDmut IVT, anti-PPARg (DBD mutation: PPARg1 K132A/R137A, NR concentration 270 nM)
# Outline: as §1
# [15] = test system: PPARg homodimer (NR concentration 180 nM)
# Outline: as §1
# [16] = test system: PXR:RXRa (NR concentration 270 nM, RXRa partner concentration 90 nM)
# Outline: as §1
# [17] = test system: PXR homodimer (NR concentration 270 nM)
# Outline: as §1
# [18] = test system: RARa:RXR (NR concentration 270 nM, RXRa partner concentration 90 nM)
# Outline: as §1
# [19] = test system: RARa homodimer (NR concentration 270 nM)
# Outline: as §1
# [20] = test system: RARb:RXRa (NR concentration 270 nM, RXRa partner concentration 90 nM)
# Outline: as §1
Sequence,PBM binding z-score [1],PBM binding z-score [2],PBM binding z-score [3],PBM binding z-score [4],PBM binding z-score [5],PBM binding z-score [6],PBM binding z-score [7],PBM binding z-score [8],PBM binding z-score [9],PBM binding z-score [10],PBM binding z-score [11],PBM binding z-score [12],PBM binding z-score [13],PBM binding z-score [14],PBM binding z-score [15],PBM binding z-score [16],PBM binding z-score [17],PBM binding z-score [18],PBM binding z-score [19],PBM binding z-score [20]
TCTTGTAGATCAATAGAGGTTTAGAAAGTGCGCT,0.391,0.283,-0.272,0.00462,-0.299,0.237,-0.452,1.23,2.5,1.69,1.65,0.249,0.996,0.224,-0.539,0.49,-0.0138,0.588,0.0314,-0.311
GCTTGTAGATCAAGCTTAAGAAAGACTAAGCTAA,-0.441,-0.75,-0.914,-0.777,-1.32,-0.455,-0.439,-0.251,-0.693,-0.381,0.937,0.0262,-0.496,-0.218,-0.356,-0.566,-0.868,-0.0967,-0.929,-1.78
ATCGAAAGGTCGAAGAGGTGAGTATACACCGTTT,4.26,3.51,-0.1,2.49,0.443,4.09,2.38,2.8,0.698,2.03,-0.0174,1.75,0.444,0.332,1.01,2.82,0.5,3.46,0.27,3.62
CGTCCATGGTCAGAGAGGTCAGTGAATGCCGAGT,1.59,1.68,0.897,1.84,-0.375,2.51,0.301,0.981,-0.535,0.219,0.536,0.857,-0.938,-0.643,1.93,3.11,1.73,2.87,0.23,3.52
TCATATAGGTAAAAGGTGAAAGTTGGTGTGGTAA,2.15,2.33,0.407,2.44,0.326,5.33,9.26,8.44,8.7,8.75,5.28,5.23,1.91,1.67,2.39,2.16,0.944,3.3,2.02,2.09
CGTCAAAGTTCAACTAAGGTAACGTGAAGCACGC,7.3,6.43,4.57,3.84,1.83,5.09,4.91,5.8,2.35,4.5,0.871,2.2,0.717,0.859,3.36,5.76,4.5,4.34,2.47,5.26

# From the supplement of paper PMC6555819
